# Laboratory results published in PubChem BioAssay (NCATS).
# Inconclusive results are not listed. Activity calls are given as the source filed them. Unless noted, the call rests on the fitted dose curve; in most records, active means well fitted curve in the direction sought with a large enough effect; inconclusive means small, poorly fitted or top-dose-only effect, or another doubt; inactive means no such curve, though single readings can be large; an effect the other way counts as inactive or inconclusive.
# What was measured:
# [1] = target: Cytochrome P450 3A4 (Homo sapiens) (UniProt P08684); assay: qHTS Assay for Activators of Cytochrome P450 3A4 (AID 885); further: nearly all actives have a fitted effect of over 65% in size
# Outline: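 Human CYP3A4 (20 nM) with Luciferin-PPXE at 25 uM (its KM) in 200 mM KPO4; 10 min compound preincubation, then NADPH regeneration and 60 min reaction at RT. Luciferin read by luminescence; normalized to 57 uM ketoconazole full inhibition.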
# [2] = Confirmation and Secondary Assay for Modulators of Hemoglobin Beta Chain Splicing at IVS2 654 locus (AID 910);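 further: HeLa cells stably carrying EGFP split by mutant beta-globin IVS2-654 intron; per-well total GFP intensity by laser scanning cytometry after 2-day treatment; % of control where 0% means no effect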
# Outline: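 Readout: per-well total peak green fluorescence (488 nm ex, 500–520 nm em) from objects 5–250 µm, reflecting correct splicing of an EGFP-654 reporter. Compounds were applied for 2 days at 37 °C to overnight-plated HeLa EGFP-654 cells; controls were DMSO and 500 nM IVS2-654 PNA.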
# [3] = Confirmation and Secondary Assay for Modulators of Hemoglobin Beta Chain Splicing at IVS2 705 locus (AID 930);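 further: HeLa cells stably expressing the EGFP-705 splicing reporter; GFP fluorescence per well restored by corrected splicing of the IVS2-705 intron in EGFP; % of control where 0% means no effect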
# Outline: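 First, HeLa EGFP-705 cells are seeded at 500/well in Optimem with 2% FCS and left overnight. Next, compound or DMSO is added for 2 days. Finally wells are laser-scanned and total peak GFP intensity scored.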
# [4] = qHTS Assay for Lipid Storage Modulators (AID 1519; calls by dose curve; on activity change, negative = inhibition: on the % scale 0 is the no-effect control and ±100 the full control effect); conditions: Drosophila S3 cells, BODIPY lipid droplet/cell ratio, laser cytometry, cells loaded with oleic acid; for activity change, negative = inhibition: at 57.5 µM (top of the series)
# Outline: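 Cells seeded at 5,000 per well were treated with compounds over a concentration series and loaded with oleic acid (400 uM, as added). Lipid droplet fluorescence (488 nm excitation, 500-530 nm channel) was read by laser-scanning cytometry and normalized to 20 uM Triacsin C.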
# [5] = target: Ubiquitin carboxyl-terminal hydrolase 1 (Homo sapiens) (UniProt O94782); assay: Inhibitors of USP1/UAF1: Pilot qHTS (AID 504865);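 further: rhodamine fluorescence freed from ubiquitin-rhodamine substrate followed over time; top concentration of the series differs between compounds; on the % scale 0 is the no-effect control and ±100 the full control effect; nearly all actives have a fitted effect of over 35% in size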
# Outline: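 USP1/UAF1 complex at 1 nM preincubated 15 min at room temperature with compound, then Ub-Rho substrate added at 150 nM final. Fluorescence (480/540 nm) read kinetically in 50 mM HEPES pH 7.8, 0.5 mM EDTA, 1 mM TCEP, 0.1 mg/ml BSA, 0.01% Tween-20.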
# [6] = target: Cytochrome P450 3A4 (Homo sapiens) (UniProt P08684); assay: qHTS Assay for Inhibitors and Substrates of Cytochrome P450 3A4 (AID 884); further: nearly all actives have a fitted effect of over 50% in size; further: potency means the concentration at half of the fitted maximal effect; on activity change, negative = inhibition: on the % scale 0 is the no-effect control and ±100 the full control effect
# Outline: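 20 nM human CYP3A4 with 25 uM Luciferin-PPXE (at KM) in 200 mM KPO4, preincubated 10 min with compound; NADPH regeneration started a 60 min RT reaction. Luciferin detected by luminescence, normalized to 57 uM ketoconazole as full inhibition.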
# [7] = target: DNA dC->dU-editing enzyme APOBEC-3G (Homo sapiens) (UniProt Q9HC16); assay: qHTS for inhibitors of Vif-A3G interactions: Validation (AID 588379); further: 0% is about no effect
# Outline: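 HeLa cells stably expressing Vif and A3G-eYFP, 700 cells/well, incubated overnight at 37 deg C, then exposed to compound overnight at 37 deg C. Inhibition of Vif-mediated degradation read as increased yellow fluorescence (Ex 488/Em 500-530) by laser-scanning cytometry.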
# [8] = measured here: cell count channel max response
# [9] = measured here: lipid channel max response
# Chain of Cytochrome P450 3A4 (Homo sapiens) (P08684 whole entry, looked up): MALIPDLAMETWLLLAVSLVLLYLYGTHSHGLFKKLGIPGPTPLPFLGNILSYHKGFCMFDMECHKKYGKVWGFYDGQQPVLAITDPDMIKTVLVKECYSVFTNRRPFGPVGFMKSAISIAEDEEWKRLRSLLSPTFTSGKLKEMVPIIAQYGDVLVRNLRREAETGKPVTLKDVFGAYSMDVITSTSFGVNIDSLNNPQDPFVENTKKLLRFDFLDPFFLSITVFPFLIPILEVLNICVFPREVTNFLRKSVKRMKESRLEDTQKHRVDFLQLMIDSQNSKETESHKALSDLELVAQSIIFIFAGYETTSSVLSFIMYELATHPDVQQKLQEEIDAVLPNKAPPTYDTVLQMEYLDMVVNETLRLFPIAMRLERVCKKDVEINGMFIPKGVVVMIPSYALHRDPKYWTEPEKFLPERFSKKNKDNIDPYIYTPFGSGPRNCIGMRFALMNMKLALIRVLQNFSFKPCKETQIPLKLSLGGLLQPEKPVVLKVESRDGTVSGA
# Chain of Ubiquitin carboxyl-terminal hydrolase 1 (Homo sapiens) (O94782 whole entry, looked up): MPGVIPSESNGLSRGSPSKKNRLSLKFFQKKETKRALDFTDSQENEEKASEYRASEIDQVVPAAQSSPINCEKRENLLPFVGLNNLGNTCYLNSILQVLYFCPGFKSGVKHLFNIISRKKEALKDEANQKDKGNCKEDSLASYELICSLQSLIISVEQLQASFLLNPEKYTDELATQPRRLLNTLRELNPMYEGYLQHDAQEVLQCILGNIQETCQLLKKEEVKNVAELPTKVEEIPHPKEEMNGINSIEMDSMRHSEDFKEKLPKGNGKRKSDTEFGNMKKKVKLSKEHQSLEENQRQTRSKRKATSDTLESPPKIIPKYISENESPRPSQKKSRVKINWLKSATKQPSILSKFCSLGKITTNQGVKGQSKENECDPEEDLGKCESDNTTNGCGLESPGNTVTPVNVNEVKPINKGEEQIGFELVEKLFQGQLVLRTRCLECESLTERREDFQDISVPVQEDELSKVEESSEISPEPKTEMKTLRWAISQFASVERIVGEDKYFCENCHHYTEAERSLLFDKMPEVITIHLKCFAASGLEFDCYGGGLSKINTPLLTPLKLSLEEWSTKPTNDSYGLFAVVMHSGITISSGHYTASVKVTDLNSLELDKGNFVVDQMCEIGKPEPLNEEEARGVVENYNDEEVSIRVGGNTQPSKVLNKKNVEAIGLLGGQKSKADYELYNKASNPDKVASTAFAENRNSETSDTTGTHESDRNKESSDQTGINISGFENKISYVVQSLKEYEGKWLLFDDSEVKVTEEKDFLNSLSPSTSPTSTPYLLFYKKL
# Chain of DNA dC->dU-editing enzyme APOBEC-3G (Homo sapiens) (Q9HC16 whole entry, looked up): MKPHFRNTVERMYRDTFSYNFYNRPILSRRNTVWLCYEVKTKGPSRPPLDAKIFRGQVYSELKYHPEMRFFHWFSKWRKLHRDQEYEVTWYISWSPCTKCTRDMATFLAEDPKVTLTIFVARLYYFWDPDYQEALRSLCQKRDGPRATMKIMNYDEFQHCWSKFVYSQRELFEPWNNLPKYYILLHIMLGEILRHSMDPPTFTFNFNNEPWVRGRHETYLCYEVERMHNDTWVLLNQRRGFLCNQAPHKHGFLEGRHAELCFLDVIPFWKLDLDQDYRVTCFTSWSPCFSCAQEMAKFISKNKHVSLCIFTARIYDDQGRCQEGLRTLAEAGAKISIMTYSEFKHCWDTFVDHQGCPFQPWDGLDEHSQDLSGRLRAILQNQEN
SMILES,Potency [1],Potency [2],Potency [3],"activity change, negative = inhibition [4]","max response [4, 8]","max response [4, 9]",Potency [5],Potency [6],outcome [7]
NCC(=O)c1ccccc1,inactive,inactive,inactive,8.66% (inactive),23.8%,35.4%,inactive,,
CC(=O)C1CC[C@H]2C3CC[C@@H]4CC(O)CC[C@@]4(C)C3CC[C@]12C (stereo partly specified),,inactive,inactive,12.3% (inactive),9.69%,25.9%,inactive,inactive,
CC1(C)C(O)CC(O)[C@]2(C)C1CC(O)[C@]1(C)C2CC[C@@]2(C)C(c3ccoc3)OC(=O)C3O[C@]312 (stereo partly specified),inactive,inactive,inactive,0.703% (inactive),12.6%,16.1%,,12.6 µM (active),
C=C1C2CC[C@@]3(C)C(c4ccoc4)OC(=O)C[C@@]13OC1CC(=O)C(C)(C)C(C(OC(C)=O)C(=O)OC)[C@@]12C (stereo partly specified),inactive,inactive,inactive,1.36% (inactive),4.29%,7.56%,,1 µM (active),
CC(C)(O)C1C2OC(=O)C1[C@]1(O)CC3O[C@@]34C(=O)OC2[C@@]14C (stereo partly specified),,inactive,inactive,4.81% (inactive),5.32%,12.9%,inactive,,
C=C1C/C(=C/C)C(=O)O[C@@H]2CCN3CC=C(COC(=O)[C@]1(C)O)[C@@H]23,inactive,,,3.16% (inactive),6.54%,10.1%,,15.8 µM (active),inactive
CC(C)(C#N)O[C@H]1OC(CO)C(O)C(O)C1O (stereo partly specified),,inactive,,4.98% (inactive),13.6%,22.9%,,inactive,
CC(=O)OC1CC(OC(C)=O)[C@]2(C)C(CC(OC(C)=O)[C@]3(C)C2CC[C@@]2(C)C(c4ccoc4)C(=O)C4O[C@]432)C1(C)C (stereo partly specified),inactive,inactive,,-15.3% (inactive),-13.1%,-24.4%,,3.98 µM (active),
COC1=CC2C3Cc4ccc(OC)c(O)c4[C@]2(CCN3C)CC1=O (stereo partly specified),,inactive,,4.04% (inactive),-5.63%,0.618%,,inactive,
